For this assay, the system named is VDR:RXRa (NR concentration 270 nM, RXRa partner concentration 90 nM). Kind of assay: PBM binding z-score (relative to random genomic background probes); higher = stronger binding; sequences stand for … in GC…GCGATTGACAGCGTAGAATGAAGG
Here is the method:
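Protein-binding microarray (Agilent 4x180K custom design, double-stranded 60-nt probes: 5' GC cap, 34-nt variable region, 24-nt constant primer region; full probe sequence given). Purified or IVT nuclear receptor:RXRα heterodimers (3:1 NR:RXRα, mostly 270:90 nM) or homodimers were incubated for 1 h in PBS with 2% milk and no ligand, then detected with Alexa488 antibodies. Fluorescence from o1-orientation probes (~5 replicates averaged) was converted to z-scores against 500 random hg19 background probes. Variable regions are seed direct-repeat (DR0–DR5) sites, all their single-nucleotide variants and half-site ablations.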
The sequence TTACCAAGGTGAGCTGAGGGCGTTGATCCAACTC registered a PBM binding z-score of 1.89.

For AGAATGAGGTTACCAAGGATCAGGGAAACGCTTG, the PBM binding z-score stood at 2.03.

As to ATCTCTAGGTAAAGTTCAGTGAAAGATCGATAGA, the PBM binding z-score amounted to 1.73.

In turn, TAGCCTAGGTCATTCAGGGGCCAGTATCGAAAGC yielded a PBM binding z-score of 2.97.

On to TAGCCTAGGTCATTGGGCCAGTAGAGTACGCATC, for which the PBM binding z-score was 2.26.

In the case of CCTTACGGGTCACGAGGTTATAACACGACGAGCG, the PBM binding z-score was found to be 5.28.

Consider CCGACTGGGGCAAAAAGGTTACCATACCATCCGG, for which the PBM binding z-score was 1.28.

CGTCCAAGGTCAGAGACGTCAGTGAATGCCGAGT came in with a PBM binding z-score of 2.76.

In turn, CAAACTAGATCAAGGTCAAAGTCGGTTTGTGCCA came in with a PBM binding z-score of 4.12.

For the sequence CCTCGGAGGCCAACAGGAGGTCAGAGCTGCCAGA, the PBM binding z-score worked out at 2.07.

TCGAGTAGGTTAGGAGCATTCAGAATGGCGTCGA registered a PBM binding z-score of -0.474.

AGTCAAAGTTCAGGACGAGGTAACGTCAAGCACG came in with a PBM binding z-score of 3.07.

Sequence TAGCCTAGGTCAGATCGGGCCGGTATACGCTATA gave a PBM binding z-score of 0.236.

In turn, CCGACTGGGGCAAGATTACCATAACGCACAGCCA registered a PBM binding z-score of -0.621.

In turn, GCTTACGGGTCAAAGGTTATATCATGAATAGAAT registered a PBM binding z-score of 5.71.

In turn, TCTATTAGTTGCAGGGCAACCGACGAGTCCGTTT displayed a PBM binding z-score of 0.743.

On to TCTAGCAGGCCTGAGGGTCACTCAAGAGGTACGG, for which the PBM binding z-score stood at 1.9.

As to AGAATGAGGTTACCAAAGATCGGGGAAACGCTTG, the PBM binding z-score turned out to be 1.3.

The sequence GCTAGCAGGCCATTTGGGTCACTCAATGACGGGC showed a PBM binding z-score of 0.933.

Take TCTCGGAGGACACGAAGGTCAGGGCTTTCCAGAG: the PBM binding z-score came out at 2.24.

In turn, GATACAGGGTCAGCTAGAGCCCAGAGTATGGAAA registered a PBM binding z-score of 2.26.

In turn, AGTACGAGGGCAATGAGTTGATAGCACGGGTGGC returned a PBM binding z-score of 5.08.

Turning to CTCGAAAGATCGTGCTCAGGTGAGTATACCAAAC, the PBM binding z-score was -0.291.

In turn, AGAATGAGGTAATTAAGATCAGGGAATTGCGGTC displayed a PBM binding z-score of 0.215.

Regarding CAGCCTAGGTCAGGGCCAGTACAGGAGGAACGTT, the PBM binding z-score is 0.635.

For the sequence GCTAGTTGGTCCGTAAAAGGTCACACACCGGTCG, the PBM binding z-score came out at 3.97.

Consider TCTAGCAGTCCAGAGGGTCACTCAAGAGGTACGG, for which the PBM binding z-score is 1.69.

The sequence CCGACTGGGGCAGAAAGGGTACCATACCATCCGG displayed a PBM binding z-score of -0.384.

In turn, TAGACTAGGTCAGATCGGGCCAGTATACGCTATA displayed a PBM binding z-score of 0.598.

The sequence ATTAGCAGGCCAAGGGTCACTCAAGATTAGTCCG registered a PBM binding z-score of 2.92.

As to TCATATAGATAAATGCTAGGTGAAAGTCCGATCT, the PBM binding z-score was determined as 0.736.

Turning to AGAATGAGGTTATACCTAGATCAGGGAAGAAAGT, the PBM binding z-score came to 1.11.

CCTACTGGGCCACGAAAGGTCATTGAGTCAGTGA yielded a PBM binding z-score of 4.67.

As for GGAACGAGGGCAAAGTCGATAGCATCTGTCGACG, the PBM binding z-score amounted to 0.524.

The sequence GCTAGCAGGCCTTTTGGGTCACTCAATGACGGGC gave a PBM binding z-score of -0.0926.

ATACCATGGTGATCGTGAGGTCGTTGATACTAAC yielded a PBM binding z-score of 2.03.

AGATGTAGGTTAAGGGTCATTCAGGTTGGTTCGC: the PBM binding z-score is 5.59.

With AGAATGAGGTTATTAGGATCAGGGAATTGCGGTC, the PBM binding z-score stood at 2.7.

As to CGTCCAAGGTCAAGGTCAGTGCAAGAGACTCGAA, the PBM binding z-score is 5.5.

Sequence TGCATGAGGTTATAAGATCAGGGAACGTTGCAAA returned a PBM binding z-score of 1.01.

These data come from the supplement of paper PMC6555819.
